Assay outcomes from PubChem BioAssay.
In the library only some 19% were active in any assay of this set; here they are far more common.
IL-1B inflam inh = inflammasome signaling inhibition, IL-1 beta readout; hit rate 4.7% among 360,000; activity change, % at 57.5 µM; AID 743279; THP-1 LPS/ATP IL-1B secretion, AlphaLISA, 16 h; active compounds read low; in the data active = activity change below about -50%; inconclusive = mostly about -30% to -49%
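THP-1 cells pretreated 1 hr with compounds (up to 57.5 uM final), then stimulated with LPS (250 ng/mL final) plus ATP (1.25 mM final); secreted IL-1B measured by AlphaLISA after 16 hr, decreased signal indicating inhibition.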
TDP1 inh = TDP1 (human) enzyme inhibition. AID 485290. hit rate 0.28% among 350,000. Potency, µM (titrated, usually from 130 µM), hits mostly inhibitors. recombinant TDP1, AlphaScreen DNA substrate cleavage. Q9NUW8; also: nearly all actives have a fitted effect of over 40% in size
Target sequence (Q9NUW8 whole entry, looked up): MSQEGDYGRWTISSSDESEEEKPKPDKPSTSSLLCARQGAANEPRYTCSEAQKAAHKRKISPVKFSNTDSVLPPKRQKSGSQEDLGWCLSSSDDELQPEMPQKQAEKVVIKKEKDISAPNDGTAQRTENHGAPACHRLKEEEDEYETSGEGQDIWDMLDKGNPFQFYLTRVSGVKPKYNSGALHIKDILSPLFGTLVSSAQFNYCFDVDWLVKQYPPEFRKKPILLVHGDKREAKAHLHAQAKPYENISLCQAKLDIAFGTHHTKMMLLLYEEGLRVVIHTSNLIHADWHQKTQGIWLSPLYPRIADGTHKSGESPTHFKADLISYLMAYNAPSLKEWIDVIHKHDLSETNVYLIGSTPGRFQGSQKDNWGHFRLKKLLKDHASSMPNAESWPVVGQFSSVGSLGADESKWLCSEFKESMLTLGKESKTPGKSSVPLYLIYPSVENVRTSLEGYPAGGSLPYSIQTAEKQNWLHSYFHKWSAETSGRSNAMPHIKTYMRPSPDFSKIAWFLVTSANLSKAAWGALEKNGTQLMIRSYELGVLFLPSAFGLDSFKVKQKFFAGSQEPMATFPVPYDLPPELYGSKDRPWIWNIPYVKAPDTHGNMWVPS
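Tdp1 1 nM final; 15 min RT w/ cpd; substrate 15 nM, 5 min; beads 10 ug/ml, 10 min; AlphaScreen read. Neg ctrl: no enzyme.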
TGFb SMAD3 inh = inhibitors of TGF-b signaling; AID 588855; hit rate 1.2% among 410,000; Potency, µM (top dose mostly 46.1 µM), usual class: inhibitors; HepG2 CAGA-GFP TGF-b/SMAD3 reporter, GFP fluorescence, 18 h; TGF-beta stimulated, 500 pg/mL final; also: nearly all actives have a fitted effect of over 65% in size
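Read-out: total well GFP (ex488/em500-530) summed from mean per-cell fluorescence. Cells: HEPG2 CAGA-GFP, 1% FBS DMEM, 18 h at 37 degrees C with 500 pg/mL final TGF-beta. Unstimulated wells served as the full-inhibition control; stimulated DMSO wells = 0%.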
HepG2 viability = counter-screen for TGF-b inhibitors: cytotoxicity in HepG2 cells; hit rate 0.76% among 410,000; Potency, µM (top dose mostly 46.1 µM), actives largely listed as cytotoxic; AID 588856; HepG2 CAGA-GFP viability, ATP luminescence, 18 h
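CellTiter-Glo luminescence gave cytotoxicity after 18 hours at 37 degrees C. The cells were HepG2 CAGA-GFP in 1% FBS DMEM, stimulated with 500 pg/mL TGF-beta after compound addition. %Activity was normalised to no-cell wells (complete cell-killing) and DMSO (no toxicity), and curves were fitted and classified.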
DT40 TDP1 no CPT = qHTS for Inhibitors of human tyrosyl-DNA phosphodiesterase 1 (TDP1): qHTS in cells in absence of CPT | DT40 Tdp1-/- hTDP1 cells, no CPT, ATP luminescence, 48 h | Potency, µM (series often up to 46.2 µM), most hits filed as inhibitors | hit rate 15% among 420,000; also: nearly all actives have a fitted effect of over 55% in size
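Stably hTDP1-transfected Tdp1-null chicken DT40 cells were treated with library compounds minus camptothecin and grown for at least 48 hr at 37 °C, after which cellular ATP was quantified by luminescence.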
DT40 TDP1 CPT = DT40-hTDP1 cell growth loss with CPT. chicken DT40 Tdp1-/-;hTDP1 cells + 20 nM CPT, ATP luminescence, 48 h. Potency, µM (series often up to 46.2 µM), actives largely listed as inhibitors. hit rate 12% among 420,000; also: nearly all actives have a fitted effect of over 55% in size
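Chicken DT40 Tdp1-/- cells complemented with human TDP1, 400 cells/well, exposed to compounds plus 20 nM camptothecin for at least 48 h at 37 C; viability read as ATP content by CellTiter-Glo luminescence.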
A number is an active result; . = inactive; ? = inconclusive; / = not tested or not shown; [ ] = dose if it differs, or a comment. Unless noted, calls follow the shape of the dose curve; as a rule, active = well fitted curve in the direction sought with a large enough effect; inconclusive = small, poorly fitted or top-dose-only effect, or another doubt; inactive = no such curve, though single readings can be large; an effect the other way counts as inactive or inconclusive.

SMILES	IL-1B inflam inh	TDP1 inh	TGFb SMAD3 inh	HepG2 viability	DT40 TDP1 no CPT	DT40 TDP1 CPT
COc1ccc(C2CC(c3ccc4ccccc4c3)=NN2C(=O)CNC2CCCCC2)cc1 (configuration not stated)	-51	.	?	13µM	13µM	15µM
Cc1ccccc1COc1ccc(-c2nnn(CC(=O)O)n2)cc1	.	/	.	.	.	.
COC(=O)[C@@H](Cc1c[nH]c2ccccc12)NC(=O)CCC(=O)c1ccc(Br)cc1	.	/	?	.	.	.
CC(C)Oc1ccc(CNC(=O)c2ccc(CN3CC(=O)N4CCCCC4C3=O)cc2)cc1 (configuration not stated)	/	.	.	.	.	.
CCCS(=O)(=O)NCc1c(C)ncc2c1CCN(C(=O)/C=C/c1ccc(F)cc1F)C2	/	/	/	/	.	.[9.04 µM]
CC(C)C[C@H]1CN=C(Nc2ccccc2)N1CC1CCC1	.	/	.	.	?	?
COc1cc(-c2nc(C(=O)NCC3CCCO3)cc3c2[nH]c2ccccc23)cc(OC)c1OC (configuration not stated)	.	/	.	.	7.31µM	5.8µM
CCCSc1nc2c([nH]c3ccccc32)c(=O)n1C	/	.	.	.	?	?
O=C(Cn1c(=O)c2cccn2c2cccnc21)NCc1ccccc1F	/	.	.	.	.	.
CN1CCN(S(=O)(=O)c2ccc(F)cc2)CC1	.	/	.	.	.	.
CCc1ccc(C2CC(=O)Nc3cc4c(cc32)OCO4)cc1 (configuration not stated)	/	.	.	.	?	.
COc1ccc(C2C=C(c3ccccc3)Nc3nc(NS(=O)(=O)c4ccccc4)nn32)cc1 (configuration not stated)	/	.	.	.	?	?
CCN1CCN(c2ccc(S(=O)(=O)N3CCCCC3)cc2NC(=O)c2cccc(C(F)(F)F)c2)CC1	-72	.[0.505 µM]	.	.	18µM	?
O=C(NNC1=C(C(=O)C(F)(F)F)CCC1)c1cccc(Cl)c1	.	.	?	10µM	6.5µM	5.8µM
COc1ccc(CN(CC2CCCO2)C(=O)CN2C(=O)C(C)Oc3ccc(C)cc32)cc1OC (configuration not stated)	.	.	.	.	18.4µM	?
COc1ccc(NC(=O)c2cc([N+](=O)[O-])ccc2N2CCCCC2)cc1OC	.	.	.	.	?	21µM
Cc1ccc2c(c1)N(C)/C(=C/c1cccc[n+]1C)S2	-88.5	/	.	11.2µM	0.517µM	3.66µM
COc1cc(OC)c(NC(=O)Cn2c(=O)c(C(F)(F)F)nc3ccccc32)cc1Cl	/	.	.	.	.	.
CC(C)NC(=O)NC(=O)COC(=O)c1c2c(nc3ccccc13)CCC2	?	/	.	.	13µM	9.2µM
COc1ccc(C(=O)N(Cc2nc(-c3ccc(C)cc3)no2)C2CCCCC2)cc1OC	-67	.	?	.	?	?
O=C(Cc1ccsc1)NNC(=O)c1cccc(Cl)c1	.	.	.	.	.	.
CSCCC(NC(=O)C1CCC(C)CC1)C(=O)Nc1ccc(NC(C)=O)cc1 (configuration not stated)	.	.	.	.	.	.
CCN(CC)c1ccc(CNCCCSc2nnnn2C)cc1	/	.	.	.	?	?
CCOc1ccccc1N1CC(C(=O)Nc2cccc(S(=O)(=O)N3CCCCC3)c2)CC1=O (configuration not stated)	.	.	?	.	23µM	?
CCOC(=O)c1c(-c2cc(OC)c(OC)c(OC)c2)csc1NC(=O)c1ccccc1	.	/	.	.	18.4µM	?
SMILES	IL-1B inflam inh	TDP1 inh	TGFb SMAD3 inh	HepG2 viability	DT40 TDP1 no CPT	DT40 TDP1 CPT
CCCc1nc2oc3c(NCc4ccccn4)ncnc3c2c2c1COC(C)(C)C2	.	.	.	.	15µM	15µM
OC1CCCC1NCc1ccnc2cc(Cl)ccc12 (configuration not stated)	.	/	.	.	16µM	?
Cc1ccc(NC(=O)c2ccc3c(c2)CCC(=O)N3)cc1C	/	.	/	/	/	/
O=C(NCc1cccs1)c1ccc(CSc2nc3cccnc3n2Cc2ccccc2F)cc1	/	.	?	.	23µM	?
Cc1ccc(CN2CCN(C3CCN(C(=O)Nc4ccc(C)cc4Cl)CC3)C(=O)C2=O)cc1	/	.	.	.	?	.
CC(C)C[C@H](NC(=O)c1[nH]cnc1C(=O)Nc1ccccc1F)C(=O)OC(C)(C)C	.	/	?	11µM	23µM	.
COc1cc2nc(N3CCN(c4cc(C)ccc4C)CC3)nc(N)c2cc1OC	-97.2	/	?	11.2µM	7.31µM	8.2µM
COc1ccc(N(C)C(=O)c2cc3c(s2)-c2ccc(Cl)cc2S(=O)(=O)C3)c(OC)c1	.	.	.	.	?	18µM
COc1ccc(S(=O)(=O)NCCc2csc(-c3cccnc3)n2)cc1	.	.	.	.	.	15µM
COc1ccccc1CNC(=O)c1ccc2nc3[nH]c4ccccc4c3nc2c1	-53	.	.	.	8.2µM	?
COc1ccc(C2CC(=O)c3c([nH]c(C(=O)OC(C)C)c3C)C2)cc1OC (configuration not stated)	.	.	.	.	20.6µM	23.1µM
Cc1ccc(NS(=O)(=O)c2ccc3c(c2)CC(=O)N3)cc1F	.	.	.	.	.	.
Cc1cc(N2CCOCC2)nc2ccc(NC(=O)CCC(=O)N3CCCC(C)C3)cc12 (configuration not stated)	.	.	.	.	.	.
CCOc1ccccc1C(=O)N(Cc1ccc(N(C)C)cc1)Cc1ccco1	/	.	/	.	16.4µM	?
Cc1c(C(=O)Nn2cnnc2)oc2ccccc12	.	.	.	.	.	.
COCCNC(=O)COC(=O)/C=C/c1c(C)nn(Cc2ccc(Cl)cc2Cl)c1Cl	.	.	?	.	16.4µM	14.6µM
COc1ccccc1N1CCN(/N=C/c2ccc([N+](=O)[O-])cc2)CC1	.	/	.	.	?	?
CCn1c(=O)c(C(=O)NNC(=O)c2cccc(Cl)c2)c(O)c2ccccc21	.	.	?	.	?	23µM
N#Cc1ccsc1NC(=O)CCN1CCN(C(c2ccccc2)c2ccccc2)CC1	.	.	.	.	25.9µM	29.1µM
N#CC(C#N)=C(N)/C(C#N)=C/c1ccc2[nH]ccc2c1	/	.	/	/	?	?
Cn1c(CN2CCN(c3cccc(Cl)c3)CC2)nc2ccccc21	.	.	.	.	?	?
CC1=NN(C(=O)c2cc(C)nn2C)C(O)(C(F)(F)F)C1 (configuration not stated)	.	.	.	.	0.92µM	0.65µM
